Test [1] is described as follows: Nuclear factor erythroid 2-related factor 2/antioxidant responsive element (Nrf2/ARE) small molecule agonists: luciferase reporter gene qHTS assay in human keratinocytes (AID 1919969). Note: nearly all actives have a fitted effect of over 35% in size. Note: potency is the fitted concentration of half-maximal effect.
Test [2] concerns the target Gonadotropin-releasing hormone receptor (Homo sapiens) (UniProt P30968). In words: Human gonadotropin-releasing hormone receptor (GnRHR) small molecule agonists, calcium flux assay in GnRHR-HEK293 cells (AID 1920063). Note: nearly all actives have a fitted effect of over 35% in size. In short, it runs like this: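 HEK293 cells stably expressing human GnRHR were plated 18 h at 37 °C, loaded with calcium dye 1 h at 37 °C, then given compound in agonist mode; fluorescence (Ex/Em 480/540) read kinetically for 3 min at 1 s intervals.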
Background: Calcium assays in cells follow changes in intracellular calcium, usually with a dye or a luminescent sensor.

The target of test [3] is KiSS-1 receptor (Homo sapiens) (UniProt Q969F8). Description: Human kisspeptin (KISS1R) small molecule agonists, calcium flux assay in KISS1R-HEK293 cells (AID 1920064; active = well fitted activation curve with a large enough effect in the repeat runs). In short, it runs like this: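 HEK293 cells stably expressing human KISS1R were plated 18 h at 37 °C, loaded with calcium dye for 1 h at 37 °C, then given compound by pin tool. Fluorescence (Ex/Em 480/540) was read kinetically for 3 min.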
KiSS-1 receptor (Homo sapiens), sequence (Q969F8 whole entry, looked up): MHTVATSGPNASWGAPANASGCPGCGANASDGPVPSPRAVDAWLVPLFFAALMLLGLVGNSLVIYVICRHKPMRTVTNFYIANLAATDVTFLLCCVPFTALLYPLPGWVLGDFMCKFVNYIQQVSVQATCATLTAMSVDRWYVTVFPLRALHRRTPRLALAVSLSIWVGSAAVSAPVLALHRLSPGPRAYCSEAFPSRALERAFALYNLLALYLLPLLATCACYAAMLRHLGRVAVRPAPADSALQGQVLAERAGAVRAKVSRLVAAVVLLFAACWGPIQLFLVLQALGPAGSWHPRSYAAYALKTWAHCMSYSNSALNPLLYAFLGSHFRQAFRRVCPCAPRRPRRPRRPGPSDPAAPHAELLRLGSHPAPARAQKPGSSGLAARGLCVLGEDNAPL

The nature of test [4]: G protein-coupled receptor (GPCR) small molecule agonists, calcium flux assay: HEK293 wild type cell line counter screen (AID 1920065). In short, it runs like this:
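Cells were plated and cultured 18 h at 37 C/5% CO2, then loaded with calcium dye for 1 h at 37 C. Compounds in DMSO were pin-transferred in agonist mode, and fluorescence (Ex/Em 480/540) was read kinetically for 3 min at 1 s intervals.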

The nature of test [5]: p53 small molecule agonists, cell-based qHTS assay with human liver microsomes (AID 1963577). In short, it runs like this:
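p53RE-bla cells, 4,000/well, compound added after 5 h, with human liver microsomes 0.5 mg/mL and NADPH 0.5 mg/mL final; 16 h at 37 C, then LiveBLAzer 2 h RT, fluorescence.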
Background: qHTS replaces the single test concentration by a dilution series.

A short description of test [6]: p53 small molecule agonists, cell-based qHTS assay with rat liver microsomes (AID 1963578). In short, it runs like this: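 p53RE-bla cells, 4,000/well, pre-incubated 5 h, then given compounds plus rat liver microsomes (0.5 mg/mL final) and NADPH (0.5 mg/mL final). Incubation 16 h at 37 C; beta-lactamase reporter read by LiveBLAzer fluorescence after 2 h at room temperature.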

Test [7] in a line: p53 small molecule agonists, cell-based qHTS assay with human liver microsomes: qHTS cell viability counter screen (AID 1963579). Note: nearly all actives have a fitted effect of over 45% in size. Note: potency is the fitted concentration of half-maximal effect. In short, it runs like this:
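p53RE-bla cells, 4,000/well, dosed 5 hours after plating, with human liver microsomes (0.5 mg/mL final) plus NADPH (0.5 mg/mL final), 16 hours at 37 C. Viability read as CellTiter-Glo luminescence after 30 min at room temperature.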

A short description of test [8]: p53 small molecule agonists, cell-based qHTS assay with rat liver microsomes: qHTS cell viability counter screen (AID 1963580). Note: nearly all actives have a fitted effect of over 45% in size. Note: potency is the fitted concentration of half-maximal effect. In short, it runs like this: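 Viability is assessed in parallel with the p53 reporter read: HCT-116 p53RE-bla cells receive compounds plus rat microsomes and NADPH (0.5 mg/mL final apiece), incubate 16 h at 37 C, and then CellTiter-Glo luminescence is recorded.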

Test [9] can be described thus: p53 small molecule agonists, cell-based qHTS assay (AID 1963582; active = well fitted activation curve with a large enough effect in the signal ratio in the repeat runs, not every such curve was filed as active; the % refers to the signal ratio). In short, it runs like this: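 p53RE-bla beta-lactamase reporter cells rested 5 h at 37 C/5% CO2, then received compounds in DMSO by pin transfer and were incubated 16 h at 37 C. LiveBLAzer B/G FRET substrate was loaded for 2 h at room temperature before fluorescence reading.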
For test [10], the target named is 5-hydroxytryptamine receptor 2A (Homo sapiens) (UniProt P28223). In words: 5-hydroxytryptamine receptor 2A (HTR2A) small molecule antagonists, cell-based qHTS assay (AID 1963586). Note: nearly all actives have a fitted effect of over 45% in size. Note: potency is the fitted concentration of half-maximal effect. In short, it runs like this:
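Antagonist-mode intracellular calcium assay: DOI (4 nM) added after 5 min compound pre-incubation at room temperature to dye-loaded HTR2A-CHO cells. Fluorescence followed for 3 min, sampled every second.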

For test [11] the target is unchanged. In words: 5-hydroxytryptamine receptor 2A (HTR2A) small molecule agonists, cell-based qHTS assay (AID 1963587). Note: nearly all actives have a fitted effect of over 30% in size. Note: potency is the fitted concentration of half-maximal effect. In short, it runs like this:
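CHO cells stably expressing human HTR2A, plated 18 h, loaded with calcium dye 1 h at 37 C. Agonist mode: compounds added and intracellular calcium fluorescence recorded kinetically for 2 min at 1 sec intervals.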

The target of test [12] is Muscarinic acetylcholine receptor M1 (Homo sapiens) (UniProt P11229). Description: Cholinergic receptor muscarinic 1 (CHRM1) small molecule antagonists, cell-based qHTS assay (AID 1963588). Note: nearly all actives have a fitted effect of over 40% in size. In short, it runs like this:
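CHRM1-CHO calcium-flux assay, antagonist mode. Cells were seeded 18 h, dye-loaded 1 h at 37 C and given compound for 5 min at RT, then acetylcholine was added at 50nM. FDSS fluorescence was read 3 min; 15 concentrations, three runs.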

The target is the same in test [13]. In words: Cholinergic receptor muscarinic 1 (CHRM1) small molecule agonists, cell-based qHTS assay (AID 1963589). Note: nearly all actives have a fitted effect of over 35% in size. In short, it runs like this:
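CHO cells stably expressing human CHRM1, seeded 18 h at 37 C/5% CO2, dye-loaded 1 h at 37 C, then given compound in agonist mode; intracellular calcium fluorescence read kinetically at 1 s intervals. Fifteen concentrations, three independent runs.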

Test [14] in a line: cAMP Responsive Elements (CRE) small molecule agonists, cell-based qHTS assay (AID 1963590). In short, it runs like this: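 CRE-bla HEK 293T cells in DMEM with 10% dialyzed FBS, NEAA, pyruvate and 25 mM HEPES were plated 18 h at 37 C/5% CO2, then exposed to compounds in DMSO for 3 h before LiveBLAzer B/G FRET substrate addition.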
Test [15] can be described thus: cAMP Responsive Elements (CRE) small molecule antagonists, cell-based qHTS assay (AID 1963591; active = well fitted inhibition curve with a large enough effect in the signal ratio in the repeat runs, not every such curve was filed as active; the % refers to the signal ratio; note: potency is the fitted concentration of half-maximal effect). In short, it runs like this:
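CRE-bla HEK293T cells were plated 18 h at 37 °C/5% CO2, pinned with compound in DMSO, then stimulated with NKH477 at 0.25 uM final for 3 h. LiveBLAzer B/G FRET substrate was added and plates incubated 2 h at room temperature.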

In test [16] the target is Beta-2 adrenergic receptor (Homo sapiens) (UniProt P07550). In words: Adrenergic beta2 receptor (ADRB2) small molecule antagonists, cell-based qHTS assay (AID 1963592). Note: series mostly up to about 92 µM; nearly all actives have a fitted effect of over 50% in size. In short, it runs like this:
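Cells (CHO, stable ADRB2 overexpression) incubated 18-20hr at 37C; compounds added from DMSO; agonist mix (1nM isoproterenol, 100uM IBMX, 25uM Ro-20-1724) added; 0.5hr RT; d2-cAMP and anti-cAMP-cryptate added; 1hr RT; 665/615 nm read.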

In test [17] the target is D(2) dopamine receptor (Homo sapiens) (UniProt P14416). In words: Dopamine D2 receptor (DRD2) small molecule agonists, cell-based qHTS assay (AID 1963594). Note: nearly all actives have a fitted effect of over 35% in size. Note: potency is the fitted concentration of half-maximal effect. In short, it runs like this:
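HEK293 cells stably expressing human DRD2, pre-treated with PDE inhibitor Ro20-1724 (0.1 mM final) and compound 10 min at room temperature, then stimulated with NKH477 (200nM […]) for 30 min. cAMP read by HTRF (665/620 nm).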

Test [18] shares this target. Description: Dopamine D2 receptor (DRD2) small molecule antagonists, cell-based qHTS assay (AID 1963595; active = well fitted inhibition curve with a large enough effect in the signal ratio in the repeat runs, with a control signal flat; the % refers to the signal ratio; note: potency is the fitted concentration of half-maximal effect). In short, it runs like this:
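Antagonist mode in DRD2-HEK293 cells: after compound addition with 0.1 mM Ro20-1724, cells received quinpirole (12 nM) and NKH477 (200 nM) for 30 min at room temperature; HTRF cAMP read after 1 h detection.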

Test [19] in a line: p53 small molecule agonists, cell-based qHTS assay: qHTS cell viability counter screen (AID 1963581). Note: nearly all actives have a fitted effect of over 45% in size. In short, it runs like this:
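p53RE-bla HCT-116 cells were exposed to compounds for 16 h at 37 C; after the beta-lactamase FRET read in the same wells, CellTiter-Glo was added and luminescence (intracellular ATP) read after 30 min at room temperature.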

Six compounds from PubChem BioAssay (Tox21) can be followed below.

Structures are written as SMILES. Values without a mark were called inactive. Results filed as inconclusive are left out. Activity calls are given as the source filed them. Unless noted, calls come from the whole dose curve.

5-hydroxytryptamine receptor 2A (Homo sapiens), sequence (P28223 whole entry, looked up): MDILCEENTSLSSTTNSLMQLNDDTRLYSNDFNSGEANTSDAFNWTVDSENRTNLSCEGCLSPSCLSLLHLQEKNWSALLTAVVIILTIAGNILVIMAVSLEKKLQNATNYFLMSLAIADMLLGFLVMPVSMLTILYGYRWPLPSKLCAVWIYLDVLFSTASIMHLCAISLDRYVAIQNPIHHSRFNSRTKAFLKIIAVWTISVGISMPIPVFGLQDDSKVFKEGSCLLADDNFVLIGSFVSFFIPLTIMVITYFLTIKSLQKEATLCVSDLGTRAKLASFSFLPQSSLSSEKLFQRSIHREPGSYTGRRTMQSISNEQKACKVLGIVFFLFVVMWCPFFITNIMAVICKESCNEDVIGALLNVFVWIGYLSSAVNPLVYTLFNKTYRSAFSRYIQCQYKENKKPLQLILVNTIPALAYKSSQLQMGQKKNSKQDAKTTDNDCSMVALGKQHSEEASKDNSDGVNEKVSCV
Beta-2 adrenergic receptor (Homo sapiens), sequence (P07550 whole entry, looked up): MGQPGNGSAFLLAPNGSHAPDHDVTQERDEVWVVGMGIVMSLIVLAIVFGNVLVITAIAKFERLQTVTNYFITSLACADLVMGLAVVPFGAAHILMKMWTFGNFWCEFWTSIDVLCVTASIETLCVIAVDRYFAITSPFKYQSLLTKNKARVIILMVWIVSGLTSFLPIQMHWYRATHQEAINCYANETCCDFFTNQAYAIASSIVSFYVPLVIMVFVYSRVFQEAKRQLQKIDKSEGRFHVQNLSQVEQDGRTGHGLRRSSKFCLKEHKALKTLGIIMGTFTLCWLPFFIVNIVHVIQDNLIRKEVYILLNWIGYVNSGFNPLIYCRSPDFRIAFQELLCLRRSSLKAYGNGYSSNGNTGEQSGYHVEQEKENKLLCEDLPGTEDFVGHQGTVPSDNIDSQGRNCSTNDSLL
Gonadotropin-releasing hormone receptor (Homo sapiens), sequence (P30968 whole entry, looked up): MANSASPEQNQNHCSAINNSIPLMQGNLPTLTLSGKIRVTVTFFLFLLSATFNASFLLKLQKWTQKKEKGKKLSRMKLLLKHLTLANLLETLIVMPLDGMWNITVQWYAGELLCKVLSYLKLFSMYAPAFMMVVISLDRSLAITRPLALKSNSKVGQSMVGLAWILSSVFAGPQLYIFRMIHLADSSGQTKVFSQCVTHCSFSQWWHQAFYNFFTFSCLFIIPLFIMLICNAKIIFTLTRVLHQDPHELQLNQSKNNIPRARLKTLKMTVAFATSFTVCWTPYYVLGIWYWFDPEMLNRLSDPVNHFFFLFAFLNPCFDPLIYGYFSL
D(2) dopamine receptor (Homo sapiens), sequence (P14416 whole entry, looked up): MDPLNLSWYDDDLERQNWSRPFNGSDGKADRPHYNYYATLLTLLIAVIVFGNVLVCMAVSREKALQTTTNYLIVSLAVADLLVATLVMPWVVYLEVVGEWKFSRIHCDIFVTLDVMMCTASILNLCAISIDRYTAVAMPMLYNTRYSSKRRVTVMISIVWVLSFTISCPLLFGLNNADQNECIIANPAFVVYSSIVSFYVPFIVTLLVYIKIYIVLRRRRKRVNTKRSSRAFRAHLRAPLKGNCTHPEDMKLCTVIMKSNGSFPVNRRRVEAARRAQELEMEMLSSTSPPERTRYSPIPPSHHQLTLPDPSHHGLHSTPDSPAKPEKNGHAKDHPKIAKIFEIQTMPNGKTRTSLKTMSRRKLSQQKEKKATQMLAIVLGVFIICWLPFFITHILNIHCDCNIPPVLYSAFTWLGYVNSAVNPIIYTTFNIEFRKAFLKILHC
Muscarinic acetylcholine receptor M1 (Homo sapiens), sequence (P11229 whole entry, looked up): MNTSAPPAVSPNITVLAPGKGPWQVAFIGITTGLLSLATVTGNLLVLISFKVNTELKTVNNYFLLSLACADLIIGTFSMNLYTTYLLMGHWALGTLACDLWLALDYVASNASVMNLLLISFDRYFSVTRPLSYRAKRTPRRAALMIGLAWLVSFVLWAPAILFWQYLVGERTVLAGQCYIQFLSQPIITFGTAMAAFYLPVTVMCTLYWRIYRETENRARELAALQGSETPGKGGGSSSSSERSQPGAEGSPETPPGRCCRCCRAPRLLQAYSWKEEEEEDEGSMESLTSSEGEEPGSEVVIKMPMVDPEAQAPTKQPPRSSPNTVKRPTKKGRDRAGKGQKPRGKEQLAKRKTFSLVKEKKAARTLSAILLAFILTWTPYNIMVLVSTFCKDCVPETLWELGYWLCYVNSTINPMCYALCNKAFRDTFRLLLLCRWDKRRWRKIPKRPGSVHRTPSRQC

On to `CC(COc1ccc(C(C)(C)C)cc1)OS(=O)OCCCl` (centres undefined), for which the Potency result in [1], in [2], in test [3], in test [4], in test [5] and in test [6] was “inactive” each time. Moreover, the Potency result in test [7], in [8], in test [9], in test [10], in test [11] and in [12] was “inactive” throughout. Also, the Potency entry in test [13], in test [14], in test [16], in test [17] and in [18] was “inactive” each time. Moreover, in test [15], the Potency was 43.5 µM (active).

For the compound `CCOc1cccc(-n2cc(C(=O)N3CCN(c4cc(C(=O)O)c5ccccc5c4)CC3)nc2-c2ccc(C)cc2)c1`, the Potency result in test [1], in [2], in test [3], in test [4], in test [5] and in test [6] was “inactive” each time. Moreover, the Potency entry in [18] was “inactive”. For the same compound, the Potency in test [7] was 17.4 µM (active); in test [8], 24.6 µM (active); in test [11] it was 0.0933 µM (active); in [17], 65.5 µM (active).

For the compound `COC(=O)[C@@H](N)Cc1ccc(O)c(O)c1`, the Potency result in test [1], in test [2], in test [3], in test [4], in test [5] and in test [6] was “inactive” throughout. In addition, the Potency result in [7], in [8], in [19], in test [11], in test [12] and in test [13] was “inactive” in each case. Also, the Potency entry in test [14], in test [15], in test [16] and in test [18] was “inactive” throughout. The Potency in test [17] is 26.6 µM (active).

`CCCCC/C=C\C=C\C(=O)OCC`: the Potency in test [1] was 25.4 µM (active). Besides, the Potency result in test [2], in [3], in test [4], in test [5], in test [6] and in [7] was “inactive” each time. Besides, the Potency entry in [8], in test [19], in [9], in test [12], in [13] and in test [16] was “inactive” each time. The Potency result in [17] was “inactive”.

Turning to `CN(C)CC/C=C1\c2ccccc2Sc2ccc(Cl)cc21`, the Potency result in test [1], in [2], in test [3], in [4], in test [5] and in test [6] was “inactive” throughout. The Potency entry in test [7], in test [8], in test [19], in [11], in test [12] and in test [13] was “inactive” in each case. Besides, the Potency result in test [15], in test [16] and in test [17] was “inactive” throughout. For the same compound, the Potency in [10] is 0.0729 µM (active); in test [18], 0.531 µM (active).

Regarding `O=C1CCCCCN1SSN1CCCCCC1=O`, the Potency in test [1] was 24.3 µM (active). The Potency entry in [2], in [3], in test [4], in test [5], in test [6] and in [7] was “inactive” throughout. Also, the Potency entry in [8], in test [19], in test [10], in test [11], in [12] and in test [13] was “inactive” in each case. Also, the Potency result in test [15], in [16], in test [17] and in test [18] was “inactive” in each case.
